From PubChem BioAssay
tim23-1 inh – growth inhibitors of tim23-1 mutant yeast; S. cerevisiae tim23-1 growth, BacTiter-Glo luminescence, 24 h; inhibition, % at 20 µM; 1.3% of 330,000 active; AID 463212;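 active = growth inhibition of the mutant yeast at or above 50%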;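 also: temperature-sensitive mutant grown at 25 °C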
tim10-1 inh – tim10-1 yeast growth inhibition. 2.2% of 330,000 active. AID 463190. S. cerevisiae tim10-1 ts strain growth, BacTiter-Glo, 24 h. inhibition, % at 20 µM;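 active = inhibition of at least 40%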;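 also: mutant grown at 25 °C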
EBI2 block – blocks human EBI2 receptor beta-arrestin signaling. AID 651636. EBI2 beta-arrestin recruitment, luminescence, 7a,25-OHC stimulated. inhibition, % at 5 µM. 0.81% of 360,000 active. P32249; in the data active = inhibition above about 38%;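 also: enzyme fragment complementation signal reports receptor beta-arrestin coupling in cells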
Target sequence (P32249 whole entry, looked up, the tested form may be a part): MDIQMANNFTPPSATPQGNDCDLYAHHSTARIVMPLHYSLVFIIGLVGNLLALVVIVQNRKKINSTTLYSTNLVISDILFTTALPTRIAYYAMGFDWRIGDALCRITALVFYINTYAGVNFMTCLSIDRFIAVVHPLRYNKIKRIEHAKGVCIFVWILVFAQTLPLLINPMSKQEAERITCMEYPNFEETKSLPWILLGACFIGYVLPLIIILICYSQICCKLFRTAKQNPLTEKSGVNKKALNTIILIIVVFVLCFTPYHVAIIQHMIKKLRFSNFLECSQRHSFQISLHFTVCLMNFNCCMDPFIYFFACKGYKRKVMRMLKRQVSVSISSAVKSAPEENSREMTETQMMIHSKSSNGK
SKKanGAS inh – inhibitors of SKKanGAS S. pyogenes growth in kanamycin (SK-promoter or general growth effect); BacTiter-Glo, 6 h; inhibition, % at 7.5 µM; 1.3% of 300,000 active;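 active = mean replicate score, as percent of positive control median, at least 50; inconclusive = mean below 50 but one replicate at or above 50; inactive = mean and every replicate below 50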;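 also: strain carries kanamycin resistance gene driven by streptokinase promoter and grows in 40 µg/ml kanamycin; loss of luminescence reflects streptokinase promoter inhibition or plain growth inhibition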
PfHsp90 yeast 2 – reduces growth (ATP signal) of yeast expressing P. falciparum Hsp90; S. cerevisiae expressing PfHsp90, BacTiter-Glo ATP, 48 h; yeast lacking PDR1 and PDR3 efflux regulators; inhibition, % at 9.4 µM; 0.32% of 310,000 active; AID 504621;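 active = every replicate shows inhibition above about 80%, whatever the replicate mean, limit read from the data; inconclusive = mean inhibition reaches the set limit but some replicate falls short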
TIM10 inh – TIM10 yeast growth inhibition; 1.4% of 330,000 active; S. cerevisiae TIM10 strain growth, BacTiter-Glo luminescence, 24 h; inhibition, % at 10 µM;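 active = inhibition of 40% or more at the single tested concentration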;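 also: wild-type TIM10 isogenic control strain grown at permissive 25 °C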
TIM10 conf – confirmation of TIM10 yeast growth inhibitors; shares compounds with TIM10 inh; S. cerevisiae tim10 strain growth, BacTiter-Glo luminescence, 24 h; inhibition, % at 10 µM; 63% of 4,600 active;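 active = inhibition of yeast growth at or above a set limit in either of two replicates at 10 µM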; also: this counterscreen used the strain with wild-type TIM10
tim23-1 confirm – confirmation of tim23-1 mutant yeast growth inhibitors. AID 463218. 83% of 4,400 active. inhibition, % at 20 µM. S. cerevisiae tim23-1 growth, BacTiter-Glo luminescence, 24 h. shares compounds with tim23-1 inh;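 active = inhibition above about 39% in either of two replicate wells at 20 µM, limit read from the data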;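 also: temperature-sensitive tim23-1 mutant grown at 25 °C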
Hits are given with their value; i = inactive; ? = inconclusive; nt = not tested or not shown. Hits are enriched below; roughly 4.7% of the tested compounds scored in any of these assays.

SMILES | tim23-1 inh | tim10-1 inh | EBI2 block | SKKanGAS inh | PfHsp90 yeast 2 | TIM10 inh | TIM10 conf | tim23-1 confirm
N#C/C(=C/c1cccc(O)c1)C(=O)NCc1ccc(Cl)cc1 | 77.4 | i | i | i | i | 71.1 | 77.2 | 75.0
FC(F)(F)c1cccc(NC(=S)NNC(=S)Nc2ccc(Cl)cc2)c1 | 64.9 | i | nt | 114.7 | nt | 58.9 | 73.2 | i
N#CC1=C(N2CCCCC2)c2cc3c(n2C1=O)CCCC3 | 51.6 | i | i | i | i | 44.5 | 32.7 | 56.8
C=CCNC(=O)c1ccc(N(Cc2ccccc2)S(C)(=O)=O)cc1 | i | i | i | i | i | i | nt | nt
COc1ccc(CNC(=O)c2cc(SC)ccc2Cl)cc1OC | i | i | i | i | i | i | nt | nt
COc1ccc(OC)c2[nH]c(C(=O)N/N=C/c3ccccc3O)cc12 | 54.3 | i | i | 113.5 | i | 44.7 | i | 49.8
Cc1cccc2cc(/C=C/C(=O)c3ccco3)c(Cl)nc12 | 50.2 | i | i | i | nt | 43.3 | i | 52.3
CCN(CC(=O)Nc1cc(Cl)cc(Cl)c1)CC(=O)NC1CCS(=O)(=O)C1 (stereo not drawn) | i | i | i | nt | i | i | nt | nt
CCc1nccn1S(=O)(=O)c1ccc(Br)cc1Br | i | i | i | i | i | i | nt | nt
O=C(Nc1cccc(Cl)c1)N1CCc2ccccc2C1 | 64.8 | i | i | i | i | 63.5 | 62.5 | 83.6
Cc1ccccc1C(=O)NNC(=S)NC(=O)c1ccc(Cl)cc1Cl | i | i | i | i | i | i | nt | nt
O=C(Nc1cc(Cl)cc(Cl)c1)N1CCCC1 | 53.7 | i | i | 58.7 | i | 48.4 | i | 45.6
CC1=NN(c2ccc(C(=O)O)cc2)C(=O)/C1=C/c1ccc(-c2ccccc2F)o1 | 62.2 | i | i | i | i | 43.5 | i | 39.1
c1ccc(-n2cnc3cc(NCc4ccco4)ccc32)cc1 | 53.8 | i | i | i | nt | 53.1 | 39.3 | 68.0
O=C(Oc1cncc(Cl)c1)c1ccco1 | i | i | i | i | i | i | nt | nt
O=C(Nc1nc2cc3c(cc2s1)OCO3)c1ccco1 | nt | nt | i | i | i | nt | nt | nt
CCCC(=O)NC(=S)Nc1cccc(NC(=O)c2ccccc2Cl)c1 | 53.5 | i | i | i | i | 44.8 | 39.4 | 44.0
O=c1c2c3c(sc2ncn1/N=C/c1ccc(Br)o1)CCCC3 | 51.4 | i | i | i | i | 43.6 | 46.4 | 54.0
Cc1ccc2occ(/C=N/NC(=O)c3ccc(Cl)cc3)c(=O)c2c1 | i | i | i | i | i | i | nt | nt
CC(=O)Nc1sc2c(c1-c1nc3ccccc3s1)CCN(C(C)C)C2 | 53.6 | i | i | nt | i | 66.3 | 63.2 | 59.6
O=C1NCCCc2c1oc1ccc(O)cc21 | i | i | i | i | i | i | nt | nt
CC(C)c1ccc(NC(=O)N2CCc3ccccc3C2)cc1 | 52.0 | i | i | i | i | 44.8 | 30.9 | 49.7
CC(C)CCNC(=O)C(c1ccncc1)N(Cc1cccs1)C(=O)Cn1nnc(-c2ccc(F)cc2)n1 (stereo not drawn) | i | i | i | i | i | i | nt | nt
CC(=O)Nc1ccc(SCC(=O)c2cc(C)n(-c3ccccc3)c2C)cc1 | 53.9 | i | i | i | i | 47.9 | 43.9 | 53.3
NNc1nc2c(Cl)c(Cl)ccc2s1 | 68.2 | i | i | i | i | 41.1 | 27.9 | 52.1
SMILES | tim23-1 inh | tim10-1 inh | EBI2 block | SKKanGAS inh | PfHsp90 yeast 2 | TIM10 inh | TIM10 conf | tim23-1 confirm
CCc1ccc(/C=N/n2c(COc3ccccc3)n[nH]c2=S)cc1 | 60.6 | i | i | i | i | 44.4 | 42.0 | i
CCOc1ccccc1NC(=O)/C=C/c1ccccc1[N+](=O)[O-] | i | i | i | i | i | i | nt | nt
O=C(O)CNC(=O)c1ccc(N2CCOCC2)cc1[N+](=O)[O-] | i | i | i | i | i | i | nt | nt
COc1ccc(-n2c(C)cc(C(=O)CSc3ccc(NC(C)=O)cc3)c2C)cc1 | 62.0 | i | i | i | i | 41.0 | i | 48.9
COc1ccc(Cl)cc1C(=O)O/N=C(\N)c1ccccn1 | i | i | i | i | i | i | nt | nt
N=c1oc2cc(O)ccc2cc1C(=O)Nc1ccc(Br)cc1 | 55.1 | i | i | i | i | 41.1 | i | 56.2
C1CCCCCC(NCCN2CCNCC2)CCCCC1 | i | i | i | i | i | i | nt | nt
O=C(Nc1nc2ccccc2s1)C1c2ccccc2Oc2ccccc21 | 51.1 | i | i | i | i | 45.1 | 45.9 | 57.5
O=C(Nc1c2c(nn1-c1ccc(F)cc1)CS(=O)C2)c1ccc2c(c1)OCO2 (stereo not drawn) | i | i | i | i | i | i | nt | nt
Cc1c([N+](=O)[O-])nnn1-c1cc(Cl)cc(Cl)c1 | i | i | i | i | i | i | nt | nt
N#CC1=C(c2ccccc2)/C(=C/c2ccccc2)OC1=O | 61.2 | i | i | 56.8 | i | 43.7 | 51.7 | 59.0
Cc1cc(Br)cn2c(Cc3ccsc3)c(-c3cccc(Br)c3)nc12 | nt | nt | i | nt | nt | nt | nt | nt
CC(NC(=O)c1ccc2c(c1)OCO2)C(c1cccs1)N1CCN(c2ccccc2)CC1 (stereo not drawn) | i | i | i | i | i | i | nt | nt
c1ccc(N/N=C(\Cc2nc3ccccc3[nH]2)c2ccccc2)cc1 | 58.2 | i | i | i | i | 48.4 | i | 60.0
O=C(O)C(=Cc1cccc([N+](=O)[O-])c1)c1ccc(Cl)cc1 | nt | nt | i | nt | nt | nt | nt | nt
O=C(c1noc2c1CCCC2)N1CCC(CO)(Cc2ccccc2Cl)CC1 | i | i | i | i | i | i | nt | nt
O=C(Nc1nccs1)c1cc2c(s1)CCCCC2 | 57.9 | i | i | 77.0 | i | 45.6 | 59.0 | 65.0
O=C(Cn1nnc(-c2ccccc2)n1)OCc1ccccc1 | i | i | i | i | i | i | nt | nt
O=C(/C=C/c1ccccc1Br)c1ccc2c(c1)OCO2 | i | i | i | i | i | i | nt | nt
COc1ccc(C(=O)C(=O)N2CCN(c3ccccc3F)CC2)cc1 | nt | nt | i | nt | nt | nt | nt | nt
Cc1ccc(NN2C(=O)C=C(c3ccc(Cl)cc3)C2=O)cc1 | 68.2 | i | 46.2 | i | 119.7 | 72.5 | 59.0 | i
CCn1c(SCC(=O)Nc2ccc(F)cc2)nnc1C1CC1 | i | i | i | i | i | i | nt | nt
COc1ccc(NC(=O)Nc2ccc(Cc3ccncc3)cc2)c(OC)c1 | i | i | i | i | i | i | nt | nt
O=C(c1ccc(Cl)cc1)C(CN1CCCCC1)c1ccccc1 (stereo not drawn) | 61.8 | i | i | i | i | 57.6 | 62.7 | i
COc1ccc2c(c1)[C@@H]1[C@H](CO2)[C@H](c2ccccc2)[C@]2(C)C(=O)Nc3ccc(C)cc3C(=O)N12 | 58.4 | i | i | nt | i | 42.2 | 35.2 | 57.0
